High-throughput results from PubChem.
Shown are actives, neighbours in structure and some others; about 3.3% of the full set was active somewhere.
HNF4A DNA FP – change in binding of human HNF4 alpha to DNA. P41235. HNF4a-FITC DNA binding, fluorescence polarization, 1 h. activity change, % at 10 µM. hit rate 0.3% among 360,000; in the data active = activity change above about 30%, passing the limit was not always enough
Rpn11 block – inhibitors of human proteasome Rpn11 | O00487 | human 26S proteasome, Ub4-pepOG fluorescence polarization; 20S core pre-blocked with epoxomicin | inhibition, % at 20 µM | hit rate 0.59% among 360,000;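 active = inhibition at 20 µM, scaled to each plate's controls, above about 33%, limit read from the data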
Target sequence (O00487 whole entry, looked up): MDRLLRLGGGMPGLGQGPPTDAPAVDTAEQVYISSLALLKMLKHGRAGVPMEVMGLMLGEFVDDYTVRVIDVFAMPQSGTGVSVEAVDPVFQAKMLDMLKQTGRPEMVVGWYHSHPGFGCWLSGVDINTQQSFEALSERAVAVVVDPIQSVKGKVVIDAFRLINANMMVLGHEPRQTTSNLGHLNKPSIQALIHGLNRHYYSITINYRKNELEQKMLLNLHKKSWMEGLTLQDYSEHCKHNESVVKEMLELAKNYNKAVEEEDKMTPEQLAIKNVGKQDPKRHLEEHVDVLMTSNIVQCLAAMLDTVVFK
NRP1-CendR mod – modulators of CendR peptide binding to human neuropilin-1; O14786; FAM-RPARPAR peptide binding to NRP-1, fluorescence polarization; hit rate 0.85% among 360,000; inhibition, % at 25 µM;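 active = inhibition or corrected inhibition above about 18%, plus a signal ratio from 0.5 to 1.5, limit read from the data, passing the limit was not always enough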
TPT1 inh – inhibitors of Candida albicans tRNA 2'-phosphotransferase TPT1 | inhibition, % at 5 µM | recombinant caTPT1, FP RNA substrate dephosphorylation | hit rate 0.81% among 300,000;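 active = inhibition above the mean of all tested compounds plus 3 SD, set per screening campaign, cut at about 24% in these data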;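 also: plate controls were DMSO alone for no effect and ferristatin control at 100 nM for full effect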
PHOSPHO1 block – blocks human PHOSPHO1 phosphatase activity. Q8TCT1. recombinant PHOSPHO1, absorbance phosphatase assay. inhibition, % at 13.3 µM. hit rate 1.1% among 290,000; in the data active = inhibition above about 60%
Target sequence (Q8TCT1 whole entry, looked up): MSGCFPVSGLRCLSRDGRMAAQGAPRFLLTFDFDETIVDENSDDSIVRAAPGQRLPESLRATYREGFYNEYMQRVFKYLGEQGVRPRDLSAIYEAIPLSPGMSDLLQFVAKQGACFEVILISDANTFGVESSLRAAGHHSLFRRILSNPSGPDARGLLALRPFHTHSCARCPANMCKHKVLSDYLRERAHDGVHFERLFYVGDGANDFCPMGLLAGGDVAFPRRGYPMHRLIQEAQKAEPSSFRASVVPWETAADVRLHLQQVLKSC
Fh CTSL1 inh – blocks F. hepatica cathepsin L1 in PFM18AAP counter-screen; hit rate 0.49% among 300,000; recombinant F. hepatica cathepsin L1, Z-Leu-Arg-MCA fluorescence; AID 1906; inhibition, % at 5.96 µM;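 active = inhibition above the mean of all tested compounds plus 3 SD, set per screening campaign, cut at about 17% in these data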;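 also: 0% = plate median of test compound wells and 100% = 1 µM Z-Phe-Ala-diazomethylketone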
caTPT1 confirm – TPT1 (C. albicans) inhibition, confirmation; shares compounds with TPT1 inh; recombinant caTPT1, fluorescence polarization, RNase T1 coupled; inhibition, % at 5 µM; hit rate 74% among 2,400; AID 2149;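 active = inhibition above the primary screen limit, the mean inhibition of all tested compounds plus 3 SD, cut at about 25% in these data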
RNase T1 inh – counter-screen for TPT1 inhibitors: inhibitors of Aspergillus oryzae RNase T1 | AID 2153 | inhibition, % at 5 µM | shares compounds with TPT1 inh | hit rate 83% among 2,400 | RNase T1 cleavage, fluorescence polarization, 1536-well;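 active = inhibition above the solvent-only control well mean plus 3 SD, limit set per screening run, cut at about 23% in these data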;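 also: plate controls were DMSO wells with enzyme for no effect and wells without RNase T1 for full effect; inhibitors block cleavage so intact labeled substrate keeps polarization high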
An asterisk follows results filed as active; / = not tested or not shown.

SMILES | HNF4A DNA FP | Rpn11 block | NRP1-CendR mod | TPT1 inh | PHOSPHO1 block | Fh CTSL1 inh | others
COc1ccc(CN(CCc2c[nH]c3ccccc23)Cc2ccc(OC)cc2)cc1 | 3 | 4 | -11 | / | / | /
Cc1cc(Br)ccc1N1C(=O)CC(=O)NC1=O | 8 | 26 | -35 | 24* | -2 | 1 | caTPT1 confirm=13;RNase T1 inh=18
COc1cc(OC)c(OC)cc1/C=C1\C(=O)NC(=O)N(Cc2ccccc2)C1=O | 6 | 4 | -7 | 13 | -5 | 0
CN(C)c1ccc(NC(=O)CN2C(=O)CN=C(c3ccccc3)c3cc(Cl)ccc32)cc1 | -1 | 7 | -10 | 2 | 60* | 5
CC(C)c1ccc(N2C(=O)NC(=O)/C(=C\C=C\c3ccco3)C2=O)cc1 | / | / | / | 130* | -8 | -1 | caTPT1 confirm=110*;RNase T1 inh=106*
O=C(Cn1ncc2c3ccccc3n(Cc3cccc(Cl)c3)c2c1=O)N1CCC2(CC1)OCCO2 | 1 | 17 | -28 | 114* | 16 | 1 | caTPT1 confirm=64*;RNase T1 inh=69*
C[C@]12CCC3C(CC[C@H]4C[C@@H](O)CC[C@]34C)C1C[C@@H](O)[C@]2(C)O (some centres not stated) | 3 | 3 | 28* | / | / | /
O=C1NC(=O)N(Cc2ccc(F)cc2)C(=O)/C1=C\c1ccc([N+](=O)[O-])s1 | -9 | 35 | -68 | 23 | 3 | 5
CCN(CC)c1ccc(/C=C2/C(=O)NC(=O)N(Cc3ccco3)C2=O)cc1 | 2 | 33 | -139 | 48* | -3 | 4 | caTPT1 confirm=94*;RNase T1 inh=107*
COC(=O)C1=C(c2ccc(OC(F)(F)F)cc2)C[C@@H]2CC[C@H]1N2C(=O)NC1CCCCC1 | 1 | 6 | 2 | / | / | /
C[C@]12CCC3C(CC[C@H]4C[C@H](O)[C@H](O)C[C@]34C)C1CC[C@@H]2O (some centres not stated) | 3 | -5 | 16 | / | / | /
Cc1ccc(S(=O)(=O)N2CC2(C)CCl)cc1 (configuration not stated) | -2 | -8 | 5 | -3 | 19 | 20*
O=c1[nH]c(=O)n(C2CCCCC2)c(O)c1/C=C/C=Nc1ccccc1 | 121 | / | 132 | 89* | 25 | 4 | caTPT1 confirm=81*;RNase T1 inh=76*
COc1cccc(-n2c(/C=C/c3ccc(O)c(O)c3)nc3ccccc3c2=O)c1 | 57* | / | -90 | 55* | 20 | 1 | caTPT1 confirm=65*;RNase T1 inh=68*
CCN1C(=O)C(=C/C=C/c2ccco2)C(=O)N(CC)C1=S | 98 | / | 134 | 81* | -16 | 5 | caTPT1 confirm=100*;RNase T1 inh=104*
Cc1ccc(NC(=O)CN2C(=O)CN=C(c3ccccc3)c3cc(Cl)ccc32)cc1 | -3 | 4 | 7 | 1 | 1 | 1
Cc1cc(C=C(C#N)C#N)ccc1N1CCCC1 | 6 | -35 | -43 | 126* | 29 | 1 | caTPT1 confirm=120*;RNase T1 inh=139*
O=S(=O)(c1ccccc1)C1CN1c1c(F)c(F)c(F)c(F)c1F (configuration not stated) | -4 | / | 8 | / | / | /
CC(C)n1c(=O)c(C=Nc2ccc(Cl)cc2)c(O)n(Cc2ccco2)c1=O | / | / | / | 22 | -56 | 1
CN(C)c1ccc(/C=C2/C(=O)NC(=O)N(Cc3ccco3)C2=O)cc1 | -9 | 5 | -64 | 26* | -1 | 3 | caTPT1 confirm=18;RNase T1 inh=26*
COC(=O)C(O)(c1c[nH]c2ccccc12)C(F)(F)F (configuration not stated) | 1 | -5 | 8 | 1 | -14 | -2
CSc1ccc(C(=O)C2CCCN(Cc3cnc(SC)nc3)C2)cc1 (configuration not stated) | -2 | -3 | 10 | -5 | 40 | 6
CC(=O)OC1C(=O)OCC23CCC4(C)OC4C2OC2CC(OC(=O)C=CC=CC(=O)OCCC1C)C3(C)C21CO1 (configuration not stated) | -1 | 0 | -6 | / | / | /
COC(=O)C1=C(c2cccc(C#N)c2)C[C@@H]2CC[C@H]1N2C(=O)NC1CC1 | 0 | 3 | -2 | / | / | /
Cc1ccc(S(=O)(=O)NP(=O)(Oc2ccccc2)Oc2ccccc2)cc1 | 1 | 8 | -11 | 24* | 21 | 0 | caTPT1 confirm=9;RNase T1 inh=19
SMILES | HNF4A DNA FP | Rpn11 block | NRP1-CendR mod | TPT1 inh | PHOSPHO1 block | Fh CTSL1 inh | others
Cc1cc(C)cc(N2C(=O)/C(=C\c3ccc(N4CCN(C)CC4)o3)C(=O)NC2=S)c1 | 121 | / | 133 | 140* | 24 | 3 | caTPT1 confirm=151*;RNase T1 inh=141*
CCn1c(O)c(C=Nc2ccc(N3CCOCC3)cc2)c(=O)n(CC)c1=S | 6 | -154 | 125 | 66* | 31 | 2 | caTPT1 confirm=-26;RNase T1 inh=-36
COc1cc2[nH]c(=O)n(-c3cccc(Cl)c3)c(=O)c2cc1OC | -1 | 0 | 9 | -1 | 31 | 0
COc1ccc(CN2C(=O)NC(=O)/C(=C/c3ccc([N+](=O)[O-])s3)C2=O)cc1 | 3 | 51* | -115 | 27* | -14 | 2 | caTPT1 confirm=56*;RNase T1 inh=72*
O=C(/C=C/c1ccccc1)c1c(O)n(CCc2ccccc2)c(=O)[nH]c1=O | 4 | -1 | -33 | 3 | -15 | 11
O=C(O)c1cc[c]([Hg][Cl])cc1 | 1 | 8 | -10 | -2 | / | -2
CCCCN=Cc1c(O)n(-c2c(C)cc(C)cc2C)c(=O)[nH]c1=O | 6 | 22 | -68 | 33* | -51 | 4 | caTPT1 confirm=34*;RNase T1 inh=45*
Cn1c(O)c(/C=N/c2ncccn2)c(=O)n(C)c1=O | 0 | 7 | 5 | 6 | 19 | -5
CCN1C(=O)C(=C2C=C(C)N(Cc3ccco3)C(C)=C2)C(=O)N(CC)C1=S | 4 | -7 | 6 | 3 | -6 | 4
COC(=O)C1=C(c2ccc(F)cc2OCc2ccccc2)C[C@@H]2CC[C@H]1N2C(=O)N1CCCC1 | -1 | 0 | 27* | / | / | /
C1CC2OC2CC1C1CO1 (configuration not stated) | -3 | 11 | 7 | / | / | /
CC(C)C[C@@H]1COc2cc(N3CCN(C)CC3)ccc2S(=O)(=O)N1 | 0 | / | 10 | / | / | /
COC(=O)c1nc(-c2ccc3c(n2)C(=O)C(N)=C(OC)C3=O)c(N)c(-c2ccc(OC)c(OC)c2O)c1C | 2 | -8 | 0 | 5 | 38 | 110*
CC/C(=N\NC(=O)Nc1ccccc1)c1c(O)n(Cc2ccccc2)c(=O)[nH]c1=O | 3 | 0 | 8 | 3 | -12 | 2
COC(=O)C1=Nc2ccccc2/C1=C\c1c(O)n(-c2ccc(Br)cc2)c(=O)[nH]c1=O | 3 | 15 | -48 | 27* | -18 | 2 | caTPT1 confirm=33*;RNase T1 inh=44*
CCN(CC)c1ccc(/C=C2\C(=O)NC(=S)N(C)C2=O)o1 | 176 | / | -17 | 123* | -3 | 2 | caTPT1 confirm=135*;RNase T1 inh=135*
O=C1NC(=O)N(c2ccccc2)C(=O)/C1=C/c1ccoc1 | 10 | 25 | -121 | 113* | -2 | 0 | caTPT1 confirm=60*;RNase T1 inh=74*
COC(=O)C1=C(c2cccc(C#N)c2)C[C@@H]2CC[C@H]1N2C(=O)NCCNC(C)=O | 0 | 2 | 11 | / | / | /
